NIH3T3 tox – kills NIH 3T3 cells. NIH 3T3 viability, CellTiter-Glo ATP luminescence, 48-72 h. 94,000 compounds, 4.3% hits. Potency, µM (doses to about 96.7 µM), for inactives: at the highest dose activity change, negative = cytotoxicity, hits mostly inhibitors; also: % is scaled to controls: 0 for no effect and ±100 for the full control effect; nearly all actives have a fitted effect of over 55% in size
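ATP-dependent luminescence (CellTiter-Glo) served as the viability signal for NIH 3T3 cells treated with compound for 48 or 72 hr at 37 °C.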
HEK cytotox – HEK 293 cell cytotoxicity; HEK 293 viability, ATP luminescence (CellTiter-Glo), 48-72 h; Potency, µM (highest dose often 115 µM), inactives show top-dose activity change, negative = cytotoxicity, actives largely listed as inhibitors; 94,000 compounds, 6.6% hits; AID 1345083; also: % is scaled to controls: 0 for no effect and ±100 for the full control effect; nearly all actives have a fitted effect of over 60% in size
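HEK 293 cells seeded at 250 cells/well were exposed to compound for 48 or 72 hr at 37 degree Celsius. Viability taken as ATP content by CellTiter-Glo luminescence.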
NPR1 antag – antagonists of human natriuretic peptide receptor Npr1. P16066. HEK293 hNpr1 GloSensor cGMP, ANP-stimulated luminescence. Potency, µM (highest dose often 46.3 µM), without a hit: at the highest dose activity change, negative = inhibition, usual class: inhibitors. 76,000 compounds, 1.6% hits. AID 1347048; calls by dose curve; also: % is scaled to controls: 0 for no effect and ±100 for the full control effect; nearly all actives have a fitted effect of over 60% in size
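HEK293 cells stably expressing human Npr1 and cGMP GloSensor pGS-40F, loaded 2 h with 2% GloSensor reagent, given compound 30 min at room temperature. Luminescence read before and 20 min after 0.1 nM hNppA.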
SNCA viab count – reduces viability of HEK-293 SNCA reporter cells; HEK-293-SNCA-luc viability, GF-AFC fluorescence, 24 h; Potency, µM (highest dose often 57.1 µM), without a hit: at the highest dose activity change, negative = cytotoxicity, most hits filed as cytotoxic; 150,000 compounds, 0.12% hits; AID 1671193;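 also: 0% = DMSO-treated cells and -100% = medium-only wells without cells; nearly all actives have a fitted effect of over 30% in size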
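HEK-293-SNCA-luc cells (1500/well) plated 24 h, then exposed 24 h to a dilution series; GF-AFC added 30 min at 37C, fluorescence 405/540 nm; normalised to medium-only and DMSO wells, Hill fit.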
FLuc inh-1 – inhibitors of firefly (Photinus pyralis) luciferase | Potency, µM (highest dose often 115 µM), usual class: inhibitors | 76,000 compounds, 2.5% hits | purified P. pyralis luciferase, luminescence, biochemical | P08659; also: % is scaled to controls: 0 for no effect and ±100 for the full control effect; nearly all actives have a fitted effect of over 65% in size
Target sequence (P08659 whole entry, looked up): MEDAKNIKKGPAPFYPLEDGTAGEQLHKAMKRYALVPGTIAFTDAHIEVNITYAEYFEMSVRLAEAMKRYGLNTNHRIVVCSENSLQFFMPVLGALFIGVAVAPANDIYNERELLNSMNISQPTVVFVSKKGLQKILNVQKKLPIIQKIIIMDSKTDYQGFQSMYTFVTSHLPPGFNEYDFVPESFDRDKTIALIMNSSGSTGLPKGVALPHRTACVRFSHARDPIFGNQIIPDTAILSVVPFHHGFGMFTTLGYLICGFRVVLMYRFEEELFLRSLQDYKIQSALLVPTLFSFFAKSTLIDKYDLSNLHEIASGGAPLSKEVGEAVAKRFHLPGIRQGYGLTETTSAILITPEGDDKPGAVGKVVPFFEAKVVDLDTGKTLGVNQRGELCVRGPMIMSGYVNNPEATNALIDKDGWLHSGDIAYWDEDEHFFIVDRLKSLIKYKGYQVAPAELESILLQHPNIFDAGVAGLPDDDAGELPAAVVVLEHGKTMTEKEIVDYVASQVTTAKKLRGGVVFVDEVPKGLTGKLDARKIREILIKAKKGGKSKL
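FLuc 10nM, D-luciferin 10uM, ATP 10uM, Mg acetate 10mM, Tris acetate pH 7.5, Tween/BSA; cpd qHTS; enzyme added last; CCD luminescence.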
SNCA expr inhib – inhibitors of alpha-synuclein (SNCA) gene expression; Potency, µM (top dose mostly 57.2 µM), without a hit: at the top dose activity change, negative = inhibition, most hits filed as inhibitors; 140,000 compounds, 0.17% hits; HEK-293 SNCA-luciferase knock-in, luminescence, 24 h;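 also: plate controls were DMSO cells for no effect and cell-free wells for full effect; nearly all actives have a fitted effect of over 45% in size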
FLuc SDR -ATP – binders stabilizing firefly luciferase, without ATP; Potency, µM (titrated, usually from 32.7 µM), for inactives: at the top dose activation (signal gain), most hits filed as activators; shares compounds with FLuc inh-1; 1,300 compounds, 7.8% hits; Purified FLuc-C-HiBiT, Nano-Glo HiBiT luminescence, no ATP; also: nearly all actives have a fitted effect of over 55% in size
FLuc SDR ATP – binders stabilizing firefly luciferase, plus ATP; AID 1963319; 1,300 compounds, 8.7% hits; Potency, µM (series often up to 32.7 µM), for the others: at the highest dose activation (gain of signal), usual class: activators; shares compounds with FLuc inh-1; purified FLuc-C-HiBiT + ATP, HiBiT complementation luminescence;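 also: signal reports ligand binding via conformational change of the enzyme rather than luciferase catalysis; % of control where 0% means no effect; nearly all actives have a fitted effect of over 55% in size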
FLuc inh-2 – blocks firefly luciferase enzymatic activity | AID 1963320 | purified FLuc-C-HiBiT enzyme, luciferin luminescence | shares compounds with FLuc inh-1 | Potency, µM (highest dose often 32.7 µM), inactives show at the highest dose activity change, negative = inhibition, most hits filed as inhibitors | 1,300 compounds, 42% hits; also: % is scaled to controls: 0 for no effect and ±100 for the full control effect; nearly all actives have a fitted effect of over 70% in size
* marks the source's active call; other numbers are inactive results; [ ] = dose if it differs, or a comment. Rows were chosen to be rich in hits. Some 7.2% of all compounds tested hit in one or more screens of this group. Unless noted, calls follow the shape of the dose curve; as a rule, active = well fitted curve in the direction sought with a large enough effect; inconclusive = small, poorly fitted or top-dose-only effect, or another doubt; inactive = no such curve, though single readings can be large; an effect the other way counts as inactive or inconclusive. Potency is read from the fitted curve at half-maximal effect.

For O=C(Nc1ccc(-c2nc3ccccc3s2)cc1)c1c(F)c(F)c(F)c(F)c1F the results were FLuc SDR -ATP 13%, FLuc SDR ATP 10% and FLuc inh-2 5%.
For O=C(NCc1ccoc1)c1ccc2nc(-c3ccc(F)cc3)cn2c1 the results were NIH3T3 tox inconclusive, HEK cytotox inconclusive, NPR1 antag -6%, SNCA viab count -2%, FLuc inh-1 5.6µM*, SNCA expr inhib 46%, FLuc SDR -ATP 20%, FLuc SDR ATP 15% and FLuc inh-2 inconclusive.
`CN1c2cc(C(=O)Nc3ccc4c(c3)OCCO4)ccc2C(=O)N2CCCCC21` (configuration not stated) gave NIH3T3 tox inconclusive, HEK cytotox inconclusive, NPR1 antag -22%, SNCA viab count 3%[12.5 µM], FLuc inh-1 7.9µM*, SNCA expr inhib -4%, FLuc SDR -ATP inconclusive, FLuc SDR ATP inconclusive and FLuc inh-2 9.9µM*.
Cn1nc(-c2ccc3c(c2)OCCO3)nc1N1CCCCC1 was read as NIH3T3 tox inconclusive, HEK cytotox -4%, NPR1 antag inconclusive, SNCA viab count -2%, FLuc inh-1 4µM*, SNCA expr inhib 33%, FLuc SDR -ATP inconclusive, FLuc SDR ATP inconclusive and FLuc inh-2 9.9µM*.
Screening COc1ccc(-c2[nH]nc3ncc(C(=O)N4C[C@@H](C)O[C@@H](C)C4)nc23)c(C)c1 returned NIH3T3 tox inconclusive, HEK cytotox inconclusive, NPR1 antag 8%[70.6 µM], SNCA viab count -19%[87.6 µM], FLuc inh-1 inactive and SNCA expr inhib 1%[87.6 µM].
For Cc1[nH]cnc1CN1CCNc2cc(Nc3ccccc3)ncc2C1 the results were NIH3T3 tox inconclusive, HEK cytotox inconclusive, NPR1 antag -5%[70.6 µM], SNCA viab count -19%[87.6 µM], FLuc inh-1 6.3µM*, SNCA expr inhib 77%[87.6 µM], FLuc SDR -ATP 27%[49.3 µM], FLuc SDR ATP 16%[49.3 µM] and FLuc inh-2 inconclusive.
For Cc1ccc(-n2ncc3c(N4CCCCC4)ncnc32)cc1 the results were SNCA viab count 3%, SNCA expr inhib 0.89µM*, FLuc SDR -ATP 1.8µM*, FLuc SDR ATP 1.1µM* and FLuc inh-2 0.2µM*.
Screening CCOc1ccc(/C=C/c2nc3ccccc3n2S(=O)(=O)c2cccc(Cl)c2)cc1 returned SNCA viab count -10%, SNCA expr inhib -94%, FLuc SDR -ATP 3.1µM*, FLuc SDR ATP inconclusive and FLuc inh-2 0.39µM*.
For CCc1cccc(C)c1NC(=O)Cn1cccc1-c1nc(-c2ccc(OC)c(F)c2)no1 the results were NIH3T3 tox inactive, HEK cytotox 10%, NPR1 antag -16%, SNCA viab count -3%, FLuc inh-1 inactive and SNCA expr inhib inconclusive.
For CCc1cccc(-n2nnc(-c3nsc(NC(=O)c4cccs4)n3)c2C)c1 the results were SNCA viab count 7%, SNCA expr inhib 77%, FLuc SDR -ATP 13%, FLuc SDR ATP 14% and FLuc inh-2 -19%.
For Cc1ccc(OC2(C(=O)O)CCN(C(=O)C3CCOCC3)CC2)cc1 the results were NIH3T3 tox inactive, HEK cytotox -7%, NPR1 antag 4%, SNCA viab count 11%, FLuc inh-1 inactive and SNCA expr inhib -14%.

Screens deposited in PubChem by National Center for Advancing Translational Sciences (NCATS).
